Our source for the binding signal values is publication PMC7862700, “An all-to-all approach to the identification of sequence-specific readers for epigenetic DNA modifications on cytosine”.

Common to all, as to assay: DAPPL (digital affinity profiling via proximity ligation, sequencing); 10 mM Tris-HCl pH 7.5, 50 mM NaCl, 1 mM DTT, 4% glycerol, room temperature, 30 min; GST-TFs on glutathione beads, 16-mer random dsDNA library, 0.1% formaldehyde crosslink after washing; high values mean tight binding
Conditions in all cases: protein: recombinant; tags: N-terminal GST; dsDNA, one strand shown

One assay deals with T1, ERF (Homo sapiens, UniProt P50548 1-548).
T1 sequence: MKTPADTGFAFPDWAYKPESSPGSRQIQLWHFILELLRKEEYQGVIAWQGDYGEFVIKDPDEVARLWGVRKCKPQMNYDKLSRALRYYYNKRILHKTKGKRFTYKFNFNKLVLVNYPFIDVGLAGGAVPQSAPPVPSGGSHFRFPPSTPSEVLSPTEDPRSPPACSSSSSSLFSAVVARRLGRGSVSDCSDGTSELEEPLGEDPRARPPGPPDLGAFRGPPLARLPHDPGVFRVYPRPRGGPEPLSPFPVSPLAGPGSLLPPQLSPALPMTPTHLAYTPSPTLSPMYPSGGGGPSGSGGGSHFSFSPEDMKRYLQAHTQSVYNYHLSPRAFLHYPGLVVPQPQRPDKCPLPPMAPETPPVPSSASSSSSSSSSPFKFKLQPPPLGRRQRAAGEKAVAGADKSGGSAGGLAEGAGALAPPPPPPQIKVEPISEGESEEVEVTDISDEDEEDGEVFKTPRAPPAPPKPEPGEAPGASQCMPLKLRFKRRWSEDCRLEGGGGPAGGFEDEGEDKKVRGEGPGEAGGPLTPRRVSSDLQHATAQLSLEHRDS
The method, boiled down: (§1)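 Pools were built from human transcription factors expressed in yeast as GST fusions, captured on glutathione beads and DNA-barcoded, along with a tag-only sample. Incubation with 200 nmole of a 16-mer random double-stranded DNA library lasted 30 min at room temperature in Tris/NaCl/DTT/glycerol buffer, and was followed by washing, 0.1% formaldehyde crosslinking, proximity ligation, PCR amplification and Illumina NextSeq500 sequencing. Binding signal is the quotient of each hexamer's read frequency for a factor and its frequency for the tag-only sample.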

The target of a further assay is T2, ETV3L (Homo sapiens, UniProt Q6ZN32 1-361).
T2 sequence: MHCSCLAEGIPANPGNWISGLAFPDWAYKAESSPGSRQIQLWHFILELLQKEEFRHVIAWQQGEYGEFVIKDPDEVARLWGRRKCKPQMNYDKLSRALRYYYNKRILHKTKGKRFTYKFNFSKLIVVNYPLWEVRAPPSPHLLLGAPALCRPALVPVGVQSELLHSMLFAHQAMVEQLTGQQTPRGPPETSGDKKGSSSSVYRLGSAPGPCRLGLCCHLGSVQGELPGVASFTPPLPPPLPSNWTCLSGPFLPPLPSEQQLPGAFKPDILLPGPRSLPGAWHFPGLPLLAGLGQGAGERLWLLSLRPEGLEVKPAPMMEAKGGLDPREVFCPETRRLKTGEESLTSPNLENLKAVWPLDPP
The method, boiled down: as §1

Another assay has as its target T3, ETS2 (Homo sapiens, UniProt P15036 1-469).
T3 sequence: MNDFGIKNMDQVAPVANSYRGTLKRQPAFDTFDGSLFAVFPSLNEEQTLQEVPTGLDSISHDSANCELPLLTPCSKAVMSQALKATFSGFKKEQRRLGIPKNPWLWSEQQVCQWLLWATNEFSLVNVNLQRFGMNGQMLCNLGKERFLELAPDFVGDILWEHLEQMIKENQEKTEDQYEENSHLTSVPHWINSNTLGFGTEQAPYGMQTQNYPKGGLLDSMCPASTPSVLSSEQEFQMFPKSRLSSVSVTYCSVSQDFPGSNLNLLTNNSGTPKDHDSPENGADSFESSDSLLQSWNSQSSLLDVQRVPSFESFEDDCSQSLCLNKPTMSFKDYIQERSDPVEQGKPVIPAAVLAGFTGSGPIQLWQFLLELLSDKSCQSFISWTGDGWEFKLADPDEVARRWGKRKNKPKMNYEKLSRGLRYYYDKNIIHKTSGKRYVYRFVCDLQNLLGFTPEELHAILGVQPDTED
The procedure, abridged:
as §1

The target of another assay is T4, SPDEF (Homo sapiens, UniProt O95238 1-335).
T4 sequence: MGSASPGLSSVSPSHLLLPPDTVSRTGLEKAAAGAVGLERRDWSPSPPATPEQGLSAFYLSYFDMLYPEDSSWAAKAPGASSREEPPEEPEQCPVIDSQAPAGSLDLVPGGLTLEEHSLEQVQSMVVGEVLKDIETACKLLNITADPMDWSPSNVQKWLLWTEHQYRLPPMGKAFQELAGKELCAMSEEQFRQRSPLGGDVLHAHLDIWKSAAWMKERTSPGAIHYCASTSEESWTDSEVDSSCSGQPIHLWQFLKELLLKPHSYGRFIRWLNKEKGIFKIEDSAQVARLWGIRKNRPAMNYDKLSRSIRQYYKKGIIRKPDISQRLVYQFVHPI
The procedure, abridged: as §1

A further assay deals with T5, ETV7 (Homo sapiens, UniProt Q9Y603 1-341).
T5 sequence: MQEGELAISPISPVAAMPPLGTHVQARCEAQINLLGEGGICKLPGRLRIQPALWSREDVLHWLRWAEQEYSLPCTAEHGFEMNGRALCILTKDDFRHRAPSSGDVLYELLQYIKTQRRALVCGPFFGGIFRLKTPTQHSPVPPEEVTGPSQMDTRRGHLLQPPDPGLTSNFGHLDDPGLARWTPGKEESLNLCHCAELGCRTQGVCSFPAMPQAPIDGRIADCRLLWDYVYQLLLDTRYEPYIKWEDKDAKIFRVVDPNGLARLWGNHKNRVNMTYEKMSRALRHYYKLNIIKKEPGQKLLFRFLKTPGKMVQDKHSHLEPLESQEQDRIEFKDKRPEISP
The method, boiled down:
as §1

The next assay addresses T6, ELF5 (Homo sapiens, UniProt Q9UKW6-2 1-255).
T6 sequence: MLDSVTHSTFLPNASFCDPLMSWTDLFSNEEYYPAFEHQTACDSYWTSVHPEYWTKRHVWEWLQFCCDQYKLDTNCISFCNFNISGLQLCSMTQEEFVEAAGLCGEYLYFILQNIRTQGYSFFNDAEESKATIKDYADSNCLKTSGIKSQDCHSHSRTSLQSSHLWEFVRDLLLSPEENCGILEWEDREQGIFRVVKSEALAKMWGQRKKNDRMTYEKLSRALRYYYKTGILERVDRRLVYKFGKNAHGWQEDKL
The procedure, abridged: as §1

Another assay has as its target T7, ETV3 (Homo sapiens, UniProt P41162-2 1-143).
T7 sequence: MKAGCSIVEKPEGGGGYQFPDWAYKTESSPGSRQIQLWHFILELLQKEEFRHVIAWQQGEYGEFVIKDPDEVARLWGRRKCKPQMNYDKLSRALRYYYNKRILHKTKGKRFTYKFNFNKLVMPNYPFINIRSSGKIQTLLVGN
The method, boiled down: as §1

The next assay concerns the target ETV6 (Homo sapiens, UniProt P41212 1-452). The method, boiled down: as §1

Chain of ETV6 (P41212 whole entry): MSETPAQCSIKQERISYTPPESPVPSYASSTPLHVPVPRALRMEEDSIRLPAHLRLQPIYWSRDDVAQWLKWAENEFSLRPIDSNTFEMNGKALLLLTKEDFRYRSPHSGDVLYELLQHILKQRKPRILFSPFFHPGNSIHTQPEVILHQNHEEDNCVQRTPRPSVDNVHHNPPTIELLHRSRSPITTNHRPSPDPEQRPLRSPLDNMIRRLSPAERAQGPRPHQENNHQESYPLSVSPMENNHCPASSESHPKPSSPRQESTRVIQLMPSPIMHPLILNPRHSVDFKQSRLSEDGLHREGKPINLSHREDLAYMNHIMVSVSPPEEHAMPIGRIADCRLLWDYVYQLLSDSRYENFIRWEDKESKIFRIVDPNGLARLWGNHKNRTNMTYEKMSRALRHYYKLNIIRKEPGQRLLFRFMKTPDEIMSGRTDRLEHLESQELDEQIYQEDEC

Take ACAACT: the binding signal is 1.4 fold enrichment (6-mer frequency, TF over GST control) with ERF; 1.36 fold enrichment (6-mer frequency, TF over GST control) with ETV3L; 1.39 fold enrichment (6-mer frequency, TF over GST control) with ETS2; 1.43 fold enrichment (6-mer frequency, TF over GST control) with SPDEF; 1.14 fold enrichment (6-mer frequency, TF over GST control) with ETV7; 1.36 fold enrichment (6-mer frequency, TF over GST control) in the assay with ELF5. The binding signal was 1.35 fold enrichment (6-mer frequency, TF over GST control) with ETV3 and 1.34 fold enrichment (6-mer frequency, TF over GST control) with ETV6.
Turning to GTACAC, the binding signal was 1.15 fold enrichment (6-mer frequency, TF over GST control) in the assay with ERF; 1.16 fold enrichment (6-mer frequency, TF over GST control) with ETV3L; 1.18 fold enrichment (6-mer frequency, TF over GST control) with ETS2; 1.2 fold enrichment (6-mer frequency, TF over GST control) in the assay with SPDEF; 1.24 fold enrichment (6-mer frequency, TF over GST control) with ETV7; 1.2 fold enrichment (6-mer frequency, TF over GST control) with ELF5. The binding signal with ETV3 was 1.21 fold enrichment (6-mer frequency, TF over GST control); in the assay with ETV6, 1.29 fold enrichment (6-mer frequency, TF over GST control).
TCTATA: the binding signal with ERF is 1.15 fold enrichment (6-mer frequency, TF over GST control); in the assay with ETV3L it was 1.09 fold enrichment (6-mer frequency, TF over GST control); in the assay with ETS2, 1.2 fold enrichment (6-mer frequency, TF over GST control); with SPDEF, 1.15 fold enrichment (6-mer frequency, TF over GST control); in the assay with ETV7 it was 1.1 fold enrichment (6-mer frequency, TF over GST control); in the assay with ELF5, 1.08 fold enrichment (6-mer frequency, TF over GST control). Also, the binding signal in the assay with ETV3 is 1.06 fold enrichment (6-mer frequency, TF over GST control); in the assay with ETV6, 1.07 fold enrichment (6-mer frequency, TF over GST control).
On to AAGTTT, for which the binding signal was 1.39 fold enrichment (6-mer frequency, TF over GST control) in the assay with ERF; 1.46 fold enrichment (6-mer frequency, TF over GST control) with ETV3L; 1.39 fold enrichment (6-mer frequency, TF over GST control) with ETS2; 1.37 fold enrichment (6-mer frequency, TF over GST control) with SPDEF; 1.37 fold enrichment (6-mer frequency, TF over GST control) with ETV7; 1.55 fold enrichment (6-mer frequency, TF over GST control) with ELF5. The binding signal with ETV3 was 1.53 fold enrichment (6-mer frequency, TF over GST control); in the assay with ETV6, 1.55 fold enrichment (6-mer frequency, TF over GST control).
On to TAGAAT, for which the binding signal is 1.17 fold enrichment (6-mer frequency, TF over GST control) with ERF; 1.09 fold enrichment (6-mer frequency, TF over GST control) with ETV3L; 1.06 fold enrichment (6-mer frequency, TF over GST control) with ETS2; 1.07 fold enrichment (6-mer frequency, TF over GST control) with SPDEF; 1.13 fold enrichment (6-mer frequency, TF over GST control) with ETV7; 1.08 fold enrichment (6-mer frequency, TF over GST control) in the assay with ELF5. The binding signal is 1.05 fold enrichment (6-mer frequency, TF over GST control) with ETV3 and 1.15 fold enrichment (6-mer frequency, TF over GST control) with ETV6.
Regarding CCTGCG, the binding signal with ERF was 1.22 fold enrichment (6-mer frequency, TF over GST control); with ETV3L, 1.49 fold enrichment (6-mer frequency, TF over GST control); with ETS2, 1.27 fold enrichment (6-mer frequency, TF over GST control); with SPDEF it was 1.23 fold enrichment (6-mer frequency, TF over GST control); with ETV7 it was 1.38 fold enrichment (6-mer frequency, TF over GST control); with ELF5 it was 1.3 fold enrichment (6-mer frequency, TF over GST control). In addition, the binding signal with ETV3 was 1.4 fold enrichment (6-mer frequency, TF over GST control); with ETV6, 1.35 fold enrichment (6-mer frequency, TF over GST control).
For the sequence CGACTA, the binding signal is 1.31 fold enrichment (6-mer frequency, TF over GST control) in the assay with ERF; 1.52 fold enrichment (6-mer frequency, TF over GST control) in the assay with ETV3L; 1.38 fold enrichment (6-mer frequency, TF over GST control) with ETS2; 1.37 fold enrichment (6-mer frequency, TF over GST control) with SPDEF; 1.31 fold enrichment (6-mer frequency, TF over GST control) in the assay with ETV7; 1.34 fold enrichment (6-mer frequency, TF over GST control) in the assay with ELF5. Moreover, the binding signal with ETV3 was 1.21 fold enrichment (6-mer frequency, TF over GST control); with ETV6, 1.28 fold enrichment (6-mer frequency, TF over GST control).
On to TTCCCT, for which the binding signal with ERF was 1.58 fold enrichment (6-mer frequency, TF over GST control); in the assay with ETV3L, 1.69 fold enrichment (6-mer frequency, TF over GST control); in the assay with ETS2, 1.75 fold enrichment (6-mer frequency, TF over GST control); with SPDEF, 1.47 fold enrichment (6-mer frequency, TF over GST control); in the assay with ETV7, 1.55 fold enrichment (6-mer frequency, TF over GST control); in the assay with ELF5, 2.49 fold enrichment (6-mer frequency, TF over GST control). Further, the binding signal is 1.75 fold enrichment (6-mer frequency, TF over GST control) with ETV3 and 1.66 fold enrichment (6-mer frequency, TF over GST control) in the assay with ETV6.
